According to PubChem BioAssay (NCATS):
Several values for one entry are separate records, joined by “and”; a condition that tells them apart may be missing. Identical values can stand only once. Records with an inconclusive call do not appear. Unmarked numbers belong to inactive results. Activity calls are given as the source filed them. Calls come from the whole dose curve; as a rule, active = well fitted activation curve with a large enough effect; inconclusive = small, poorly fitted or top-dose-only effect; inactive = no such curve, though single readings can be large or run the other way.
Potency is the fitted concentration of half-maximal effect.

The molecules below were run against Cellular tumor antigen p53 (Homo sapiens) (UniProt P04637) (assay: Primary qHTS for small molecule compounds that upregulate eGFP-tagged delta133p53alpha (in N-terminal) cells. (AID 2060322; note: nearly all actives have a fitted effect of over 75% in size;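 for activation: cells pre-induced with doxycycline then dosed without doxycycline; series mostly up to about 56 µM; 0% = DMSO vehicle and 100% = reference activator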)). Conditions: NCI-H358 eGFP-delta133p53alpha fluorescence, 24 h; activation: active compounds read high.
Chain of Cellular tumor antigen p53 (Homo sapiens) (P04637 whole entry, looked up): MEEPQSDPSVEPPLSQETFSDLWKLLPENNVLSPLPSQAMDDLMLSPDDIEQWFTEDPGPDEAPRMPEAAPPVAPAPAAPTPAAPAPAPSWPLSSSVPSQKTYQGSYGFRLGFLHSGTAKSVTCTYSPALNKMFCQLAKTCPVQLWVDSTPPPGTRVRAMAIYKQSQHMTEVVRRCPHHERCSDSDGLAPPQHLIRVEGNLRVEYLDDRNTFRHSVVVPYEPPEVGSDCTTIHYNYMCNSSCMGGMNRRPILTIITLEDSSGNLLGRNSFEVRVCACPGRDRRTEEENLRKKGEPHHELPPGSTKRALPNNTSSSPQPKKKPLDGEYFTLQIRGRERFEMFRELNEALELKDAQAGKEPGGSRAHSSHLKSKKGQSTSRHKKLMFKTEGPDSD
Outline: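 NCI-H358 cells pre-induced 24 h with 10 ng/ml doxycycline for eGFP-delta133p53alpha, plated dox-free and exposed 24 h at 37C to titrated compounds. Fixed, Hoechst-stained; gated GFP peak intensity by laser scanning cytometry, normalized to DMSO (0%) and 57.5 uM 5-azacytidine (100%).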
Work on `O=C1CN(/N=C/c2ccc([N+](=O)[O-])o2)C(=O)N1` yielded an activation of -7.53%. `CC(C)=CCC/C(C)=C/CO` was tested, and the activation was -11.9%. Work on `NC(=O)NS(=O)(=O)c1ccc(Cl)cc1` yielded an activation of 1.69%. `O=C(c1ccc(F)cc1)C1CCN(CCn2c(=S)[nH]c3ccccc3c2=O)CC1` was tested, and the activation was -8.47%. In the case of `CCC(CC)(CC(=O)Nc1cccc(/C=C/c2nc(C3CCC3)cs2)c1)C(=O)O`, the activation is reported as 24.3%. `OC[C@H]1O[C@@H](O[C@H]2[C@@H](O)[C@@](O)(CO)O[C@@H]2CO)[C@H](O)[C@@H](O)[C@@H]1O` gave an activation of 0.771%. `CCCCCCCC(=O)OCC(COC(=O)CCCCCCC)OC(=O)CCCCCCC` gave an activation of -13.4%. With `COC(=O)/C=C(/C)N` the activation was 8.47%. With `COc1ccc(CN(CCN(C)C)c2ncccn2)cc1` the activation was 5.08%. Work on `COC1=C(OC)C(=O)C(CC=C(C)CCC=C(C)CCC=C(C)CCC=C(C)CCC=C(C)CCC=C(C)CCC=C(C)CCC=C(C)CCC=C(C)CCC=C(C)C)=C(C)C1=O` yielded an activation of 0.831%. With `Cc1nc(C2CCCCC2)c(-c2ccc(S(N)(=O)=O)c(F)c2)o1` the activation was 19.2%. Molecule `CC(C)C[C@@H]1[C@H](c2ccccc2)OC(=O)N1CCCN1CCCCCC1` has an activation of 1.67%. `O=c1[nH]c2cc(C(F)(F)F)c(N3CCOCC3)cc2n(CP(=O)(O)O)c1=O` gave an activation of 6.21%. `NS(=O)(=O)c1cc2c(cc1Cl)NC(CSCc1ccccc1)=NS2(=O)=O` showed an activation of -16.7%. Molecule `CO/N=C(\C(=O)O)c1csc(NC(=O)CCl)n1` has an activation of -17.5%. With `O=[N+]([O-])c1ccc(/C=N\O)o1` the activation was 11.9%. With `CN(C)CCn1nnnc1SCC1=C(C(=O)O)N2C(=O)[C@@H](NC(=O)Cc3csc(N)n3)[C@H]2SC1` the activation was -0.565%. `FC(F)(F)C(Cl)Br` (stereo not given) showed an activation of 8.37%. `CC(NC(=O)c1ccccc1N=Cc1c(O)ccc2ccccc12)c1ccccc1` (stereo not given) was tested, and the Potency was 43.2 µM (active). `O=C1O[C@H](CO)[C@@H](O)[C@H](O)[C@H]1O` was tested, and the activation was 6.69%. `Cc1onc(-c2ccccc2)c1C(=O)Cl` gave an activation of 6.21%. `CCCCCCCCCCCCCCNCCO` showed an activation of -16.7%. `NCC(=O)O` was tested, and the activation was 13%. `CC(C)c1cc2c(cc1S(=O)(=O)O)[C@@]1(C)CCC[C@@](C)(C(=O)O)[C@@H]1CC2` was tested, and the activation was -22%. With `Cc1noc(NS(=O)(=O)c2ccc(N)cc2)c1C` the activation was 9.21% and -0.487%. `Cc1nc(N)nc(N)c1-c1ccc(Cl)c(Cl)c1` was tested, and the activation was 2.82%. `O=C(O)c1ccc(S(=O)(=O)N(Cl)Cl)cc1` was tested, and the activation was 20.9%. `Cc1ccc(-c2ccccc2C#N)cc1` gave an activation of -11.9%. For `CC(C)(Oc1ccc(Cl)cc1)C(=O)O`, the activation was -18.4%. `CN1CCN(CCCN2c3ccccc3Sc3ccc(S(=O)(=O)N(C)C)cc32)CC1` gave an activation of 6.69%. `N[C@@H](CSSC[C@H](N)C(=O)O)C(=O)O` gave an activation of 24.3%. `CC[C@]1(O)C[C@H]2CN(CCC3=c4ccccc4=N[C]3[C@@](C(=O)OC)(c3cc4c(cc3OC)N(C)[C@H]3[C@@](O)(C(N)=O)[C@H](O)[C@]5(CC)C=CCN6CC[C@]43[C@@H]65)C2)C1` gave an activation of 31.2%. For `O=C(N/N=C/c1ccccc1O)c1ccncc1`, the activation was -12.6%. For `C/C(=C(\CCOP(=O)(O)O)SC(=O)c1ccccc1)N(C=O)Cc1cnc(C)nc1N`, the activation was -11.7%. `O=C1C(=O)c2ccccc2C(O)=C1C1CCC(c2ccc(Cl)cc2)CC1` (stereo not given) was tested, and the activation was -33.3%. Molecule `Fc1ccc(C(c2ccc(F)cc2)N2CCNCC2)cc1` has an activation of -8.47%. `C=CCNC(N)=S` was tested, and the activation was -2.82%. In the case of `COc1ccc(C(=O)NCc2ccc(OCCN(C)C)cc2)cc1OC`, the activation is reported as -28.8%. With `CC(C)C(C)(C)C(C)(C)C(C)(C)S` the activation was 5.08%. For `CC(C)(C)c1ccc(C(=O)CCCCl)cc1`, the activation was 3.95%.
